{"source": "ChEMBL document CHEMBL1157539", "about": "“Thousands of chemical starting points for antimalarial lead identification” (Nature, 2010)", "note": "The full ranking holds about 13,000 compounds; the median of “IFI” is about 4, and the highest 2% start at about 17. The sample as a whole holds a higher share of the highest values than the screen did."}
{"experiment": "GSK_TCMDC: Inhibition Frequency Index (IFI). The number of non-kinase HTS assays where a compound showed > 50 % inhibition, expressed as a percentage of the number of such assays in which the compound was tested", "assay_type": "functional", "units": {"IFI": "%"}}
{"smiles": "Cc1cc(N[C@@H](Cc2ccccc2)C(=O)NC2CCCC2)nc(NCc2ccccc2C)n1", "IFI": 4.88}
{"smiles": "Cc1ccc(C)c(S(=O)(=O)Nc2ccc(Br)cc2C(=O)Nc2cccc(C(F)(F)F)c2)c1", "IFI": 21.1}
{"smiles": "COC(=O)c1ccc(-c2ccc(-c3cccnc3)cc2C)cc1", "IFI": 21.7}
{"smiles": "COc1ccc(Cc2nc(/N=C(\\N)Nc3ccccc3)ccc2OC)cc1", "IFI": 22.6}
{"smiles": "C[C@H](Cc1ccc(OCCCCCOc2ccc(C[C@@H](C)NC[C@H](O)c3cccc(Cl)c3)cc2)cc1)NC[C@H](O)c1cccc(Cl)c1", "IFI": 20.9}
{"smiles": "O=C(C=Cc1ccc(Cl)c(Cl)c1)NCCCCCN1CCCC(CCCNS(=O)(=O)c2cccc3cccnc23)C1", "note": "(stereo unspecified)", "IFI": 5.8}
{"smiles": "Nc1nc2c(ncn2COC(COCc2ccccc2)COCc2ccccc2)c(=O)[nH]1.Nc1nc2ncn(COC(COCc3ccccc3)COCc3ccccc3)c2c(=O)[nH]1", "IFI": 0}
{"smiles": "COc1ccccc1CCNc1nc(C)cc(N[C@@H](Cc2ccccc2)C(=O)NCCCOC(C)C)n1", "IFI": 0}
{"smiles": "Cc1ccc(NC(=O)Nc2ccc(Cl)cc2)cc1-c1cccc(C(=O)Nc2ccc(F)cc2)c1", "IFI": 15.9}
{"smiles": "CCN1CCC(N(Cc2ccc(-c3ccc(C(F)(F)F)cc3)cc2)C(=O)Cn2c(SCc3cccc(F)c3F)cc(=O)c3ccccc32)C1", "note": "(stereo unspecified)", "IFI": 7.14}
{"smiles": "O=C(/C=C/c1ccc(Cl)c(Cl)c1)NCCCCCN1CCC(c2c[nH]c3c(-c4ccccc4)cccc23)CC1", "IFI": 8.09}
{"smiles": "Cc1cccc2nc(-c3cccc(-c4cccc(CN5CCCC5CN)c4)c3)[nH]c12", "note": "(stereo unspecified)", "IFI": 4.95}
{"smiles": "COc1ccc2nccc([C@@H](O)CN3CCC(NCCOc4ccc(F)cc4F)CC3)c2c1", "IFI": 1.59}
{"smiles": "N=C(Nc1ccccc1)Nc1cccc(Cc2ccc([N+](=O)[O-])cc2)n1", "IFI": 19.9}
{"smiles": "COc1ccc(CCNCCCCCCNCCc2ccccc2Cl)cc1OC", "IFI": 2.88}
{"smiles": "Cc1cc(=O)[nH]c(-n2nc(C)cc2NC(=O)CC(c2ccccc2)c2ccccc2)n1", "IFI": 10.4}
{"smiles": "Cc1ccccc1CCNC(=O)c1cnc(N2CCN(c3ccncc3)CC2)c(Cl)c1", "IFI": 20.8}
{"smiles": "COc1ccccc1C1CCN(C2CCC(NC(=O)c3cc4cc(C(C)C)ccc4[nH]3)CC2)CC1", "note": "(stereo unspecified)", "IFI": 18}
{"smiles": "N#Cc1ccc(CNCCCCCCNCc2ccc(C#N)c3ccccc23)c2ccccc12", "IFI": 7.04}
{"smiles": "Cc1cccc(-c2nn(-c3ccccc3)c3[nH]c(=O)c(CN4CCSCC4)cc23)c1", "IFI": 1.82}
{"smiles": "O=C(Nc1ccc(Cl)cc1)c1cc(Cl)cc2nc(C(F)(F)F)[nH]c12", "IFI": 27.1}
{"smiles": "c1ccc2oc(-c3cc4ccncc4cc3OC3CCNCC3)cc2c1", "IFI": 8.77}
{"smiles": "O=[N+]([O-])c1ccc(C=NNc2nc3ccccc3[nH]2)cc1", "IFI": 0}
{"smiles": "CCN(CC)CCN(Cc1ccc(-c2ccc(C(F)(F)F)cc2)cc1)C(=O)Cn1c(CCc2cc(F)c(F)c(F)c2)nc(=O)c2ccccc21", "IFI": 6.67}
{"smiles": "C=C[C@]1(C)C[C@@H](OC(=O)CNC[C@@H](O)CN2C[C@H](c3ccnc4ccc(OC)nc34)OC2=O)[C@@]2(C)[C@@H]3C(=O)CC[C@@]3(CC[C@@H]2C)[C@@H](C)[C@@H]1O", "IFI": 1.56}
{"smiles": "COc1cc2ccccc2cc1CCNCCCCNCCc1cc2ccccc2cc1OC", "IFI": 14.8}
{"smiles": "Cc1nn(CC(C)C)c2sc(C(=O)Nc3nc(-c4ccccn4)cs3)cc12", "IFI": 10}
{"smiles": "O=S(=O)(c1c(Cl)cc(Cl)cc1Cl)N1CCCCC(c2ccc(C(F)(F)F)cc2)=N1", "IFI": 1.5}
{"smiles": "COc1ccc(CCNCCCCCCNCCc2cccc([N+](=O)[O-])c2)cc1OC", "IFI": 0}
{"smiles": "Cc1ccccc1CN1CCCN(Cc2ccc(C(=O)Nc3ccc(Cl)cc3)cc2)CC1", "IFI": 10.2}
{"smiles": "O=c1[nH]ccc2nc(N[C@@H]3CCNC3)nc(Nc3ccc4c(c3)S(=O)(=O)CC4)c12", "IFI": 0}
{"smiles": "O=C(Nc1ccc(Cl)c(C(F)(F)F)c1)Nc1ccc(Cl)c(C(F)(F)F)c1", "IFI": 12.7}
{"smiles": "Cc1cc2cc(-c3ccc(CN)cc3)ccc2nc1N", "IFI": 3.88}
{"smiles": "CCCCCCCn1c(=N)n(CC(O)c2ccc(Cl)c(Cl)c2)c2ccccc21", "note": "(stereo unspecified)", "IFI": 17.6}
{"smiles": "COc1ccccc1CCNC(=O)c1cnc(N2CCN(c3ccncc3)CC2)c(Cl)c1", "IFI": 10.4}
{"smiles": "Cc1cc(N2CCCC2)nc(Nc2ccc(NC(=O)Cc3ccccc3)cc2)n1", "IFI": 15.4}
{"smiles": "O=C(Nc1ccc(C(=O)Nc2cccc(C3=NCCN3)c2)cc1)Nc1ccc(C2=NCCN2)cc1", "IFI": 3.57}
{"smiles": "CC(C)(C)C(=O)Nc1ccc(N2CCN(C(c3ccccc3)c3ccccc3)CC2)c(Cl)c1", "IFI": 3.51}
{"smiles": "CCOc1ccc2ccccc2c1CNCCCCCCNCc1c(OCC)ccc2ccccc12", "IFI": 13}
{"smiles": "COc1ccc(CNCc2cccc(-c3ccc(-c4nc5ccccc5[nH]4)s3)c2)cc1", "IFI": 7.69}
{"smiles": "CNC(=O)c1cnc(Nc2ccc(OCC(O)CN(C)C)cc2)nc1Nc1cccc(OC)c1", "note": "(stereo unspecified)", "IFI": 2.22}
{"smiles": "Fc1ccc2[nH]c(-c3ccc(-c4cccc(CN5CCN(c6ccncc6)CC5)c4)cc3)nc2c1", "IFI": 18.1}
{"smiles": "O=C(N[C@@H](Cc1ccccc1)[C@H](O)CNCCC(F)(F)F)c1cccc(CCC2CC2)c1", "IFI": 6.1}
{"smiles": "COc1ccc(Cl)cc1C(=O)Nc1ccc(-c2nc3ccccc3[nH]2)cc1", "IFI": 6.52}
{"smiles": "Cc1cc(NCCc2ccccc2)nc(NC(=N)Nc2cccc(F)c2)n1", "IFI": 6.77}
{"smiles": "COc1ccc2c(=NN=C(C)c3ccccn3)cc(C)[nH]c2c1", "IFI": 4.96}
{"smiles": "C=C(C)CSc1nc2c(c(=O)n1CCc1ccccc1)C1(CCCC1)Cc1ccccc1-2", "IFI": 0}
{"smiles": "CN(Cc1cccc(F)c1)C1CCN(c2cc(NC(=O)c3cccc(F)c3)ccn2)CC1", "IFI": 0}
{"smiles": "COc1cc(CN/C(=N/c2ccc(-c3ccccc3)cc2)Nc2ccc(C#N)cc2O)cc(OC)c1", "IFI": 1.46}
{"smiles": "CC(C)C1=C[C@H]2C[C@]3(C4OCCO4)[C@@H]4CC[C@@H](C)[C@H]4C[C@@]2(COCc2cccc(C#N)c2)[C@]13C(=O)OC(c1ccccc1)c1ccccc1", "IFI": 2.33}
{"smiles": "O=C(c1cc(-c2cccs2)n[nH]1)N1CCN(S(=O)(=O)c2ccc(Br)cc2)CC1", "IFI": 0}
{"smiles": "c1ccc(Oc2ccc(Nc3ccnc(Nc4ccc(CN5CCOCC5)cc4)n3)cc2)cc1", "IFI": 20.2}
{"smiles": "COc1cc2s/c(=N\\C(=O)c3cccc([N+](=O)[O-])c3)n(C)c2cc1OC", "IFI": 1.72}
{"smiles": "COc1ccc2nccc(N3CCN(CCNCc4ccc5c(n4)NC(=O)CO5)CC3)c2c1", "IFI": 3.73}
{"smiles": "O=C(Nc1ccc(Cl)cc1)Nc1cccc(-c2cccc(-c3nc4cc(C(F)(F)F)ccc4[nH]3)c2)c1", "IFI": 9}
{"smiles": "COc1ccc2nc(NC(N)=NC(=O)Nc3ccccc3)nc(C)c2c1", "IFI": 0.81}
{"smiles": "C[C@@]12C[C@@H](Nc3nc(NCCc4ccc(O)cc4)nc(N4CCNCC4)n3)C[C@@H](C1)c1cccc(Cl)c1O2", "IFI": 20.9}
{"smiles": "Cc1cc2nc(-c3ccc(/C=C/C(=O)NC4CCN(Cc5ccccc5)CC4)cc3)[nH]c2cc1C", "IFI": 3.76}
{"smiles": "O=C(NC1CCC(N2CCC(Cc3ccc(F)cc3)CC2)CC1)c1cc2ccccc2[nH]1", "note": "(stereo unspecified)", "IFI": 14.7}
{"smiles": "Cc1cc(=NN=Cc2ccc(F)cc2)c2cc(F)ccc2[nH]1", "IFI": 2.86}
{"smiles": "CCCCNCc1cc(Cl)c2ccccc2c1O", "IFI": 6.77}
{"smiles": "O=C(Nc1cccc(C(F)(F)F)c1)Nc1ccc(Cl)c(C(F)(F)F)c1", "IFI": 16.7}
{"smiles": "CCN(CC)CCCNc1ncc2c(-c3ccc(NC(=O)Nc4cc(C(F)(F)F)ccc4F)cc3)nn(C)c2n1", "IFI": 10.8}
{"smiles": "COc1ccccc1C1CCN(C2CCC(NC(=O)c3cc(-c4ccc(Cl)cc4)cs3)CC2)CC1", "note": "(stereo unspecified)", "IFI": 16.4}
{"smiles": "COc1ccccc1/C=C/C(=O)NC1CCC(CCN2CCc3ccc(-c4cc(C)no4)cc3CC2)CC1", "note": "(stereo unspecified)", "IFI": 3.88}
{"smiles": "O=C(NC1CCC(N2CCC(c3ccccc3C(F)(F)F)CC2)CC1)c1cc2ccccc2[nH]1", "note": "(stereo unspecified)", "IFI": 10.4}
